These results are taken from PubChem BioAssay (NCATS).

Where “and” joins values, the source holds several entries; their conditions need not be identical. Identical values can stand only once. Unmarked numbers belong to inactive results. Records with an inconclusive call do not appear. Calls of active or inactive are those of the source. Unless noted, calls come from the whole dose curve; as a rule, active = well fitted curve in the direction sought with a large enough effect; inconclusive = small, poorly fitted or top-dose-only effect, or another doubt; inactive = no such curve, though single readings can be large; an effect the other way counts as inactive or inconclusive.

Assay [1] relates to CAOV3. Briefly: Primary qHTS to identify gynecologic anti-cancer compounds using libraries of approved drugs and bioactive compounds (AID 1345084). Note: nearly all actives have a fitted effect of over 55% in size. Note: potency is the fitted concentration of half-maximal effect. Particulars: Gynecologic cancer cell panel viability, ATPlite luminescence, 48 h; series mostly up to 57.5 µM. Put shortly: (§1)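 Cytotoxicity screen measuring ATP content by luciferase luminescence. Each compound is applied at five concentrations for 48 h at 37 C with 5% CO2.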
A general note: Quantitative high-throughput screening tests each substance at several concentrations.

In assay [2] the test system is CASKI. The assay is described as above. Particulars: Gynecologic cancer cell panel viability, ATPlite luminescence, 48 h; series mostly up to 57.5 µM. Put shortly: as §1
In general terms: Cellular ATP, detected with luciferase, serves as a proxy for viable cell number.

Assay [3] concerns Es-2. The description is as above. Particulars: Gynecologic cancer cell panel viability, ATPlite luminescence, 48 h; series mostly up to 57.5 µM. Put shortly:
as §1

Assay [4] concerns HeLa. The description is as above. Particulars: Gynecologic cancer cell panel viability, ATPlite luminescence, 48 h; series mostly up to 57.5 µM. Put shortly:
as §1

Assay [5] relates to Hek293T. The description is as above. Particulars: Gynecologic cancer cell panel viability, ATPlite luminescence, 48 h, control line for the selectivity index; series mostly up to 57.5 µM. Put shortly:
as §1

In assay [6] the test system is JEG-3. The description is as above. Particulars: Gynecologic cancer cell panel viability, ATPlite luminescence, 48 h; series mostly up to 57.5 µM. The essentials:
as §1

For assay [7], the system named is OV90. The assay is described as above. Particulars: Gynecologic cancer cell panel viability, ATPlite luminescence, 48 h; series mostly up to 57.5 µM. The essentials: as §1
The subject of assay [8] is PA-1. Described as above. Particulars: Gynecologic cancer cell panel viability, ATPlite luminescence, 48 h; series mostly up to 57.5 µM. The essentials:
as §1

For assay [9], the system named is SKOV3. The description is as above. Particulars: Gynecologic cancer cell panel viability, ATPlite luminescence, 48 h; series mostly up to 57.5 µM. Put shortly:
as §1

In assay [10] the test system is Tov-21-G. The assay is described as above. Particulars: Gynecologic cancer cell panel viability, ATPlite luminescence, 48 h; series mostly up to 57.5 µM. Put shortly:
as §1

For assay [11], the system named is Tov112D. The description is as above. Particulars: Gynecologic cancer cell panel viability, ATPlite luminescence, 48 h; series mostly up to 57.5 µM. Put shortly:
as §1

The nature of assay [12]: Drug repurposing screens with cells derived from glioblastoma tumor samples (AID 1345199). For activity, negative = cell killing: % is set by controls: 0 for no effect and ±100 for the full control effect. Note: nearly all actives have a fitted effect of over 40% in size. Note: potency is the fitted concentration of half-maximal effect. Particulars: GBM patient neurospheres viability, ATP luminescence, 48 h. Put shortly:
(§2)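 Primary testing used CD133+ neurospheres from four GBM patients, seven concentrations, 48 h exposure and ATP-based viability; confirmation added three slower-growing patient lines.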

The test system of assay [13] is astro. The assay is described as above. Particulars: viability, ATP luminescence, 48 h; series mostly up to 45.9 µM. Put shortly: as §2
Assay [14] deals with Nuclear receptor subfamily 1 group I member 2 (Rattus norvegicus) (UniProt Q9R1A7). Description: qHTS assay for small molecule activators of the rat pregnane X receptor (rPXR) signaling pathway (AID 651751; call rule not given here; note: 0% is about no effect). Particulars: rPXR reporter cells, luciferase (One-Glo), 24 h.
The nature of assay [15]: qHTS assay to identify inhibitors of the type 1 interferon - major histocompatibility complex class I in skeletal muscle: Counter screen cell viability and HiBit confirmation (AID 1347412). Note: potency is the fitted concentration of half-maximal effect; nearly all actives have a fitted effect of over 60% in size. Particulars: iHSKM muscle cells + IFN-b, HiBiT or CellTiter-Glo, 24 h; Potency: HiBiT; Viability, at 45.9 µM (top of the series). The essentials: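 Duplicate plates, pinned identically: one read for HiBiT-tagged endogenous HLA-B luminescence, the other for ATP-content viability via CellTiter Glo. Cells were genome-engineered human myoblasts given 4 ng/ml IFN-b; compounds 12-pt, 1:3 from 46 uM final; 24 hr exposure.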

The nature of assay [16]: qHTS assay for small molecule activators of the human pregnane X receptor (PXR) signaling pathway (AID 720659; call rule not given here; note: 0% is about no effect).
Where [17] appears, read: at 45.9 µM (top of the series), tumour line B.
Where [18] appears, read: at 45.9 µM (top of the series), tumour line D.
Where [19] appears, read: at 46 µM (top of the series), tumour line A.

Nuclear receptor subfamily 1 group I member 2 (Rattus norvegicus), sequence (Q9R1A7 whole entry, looked up): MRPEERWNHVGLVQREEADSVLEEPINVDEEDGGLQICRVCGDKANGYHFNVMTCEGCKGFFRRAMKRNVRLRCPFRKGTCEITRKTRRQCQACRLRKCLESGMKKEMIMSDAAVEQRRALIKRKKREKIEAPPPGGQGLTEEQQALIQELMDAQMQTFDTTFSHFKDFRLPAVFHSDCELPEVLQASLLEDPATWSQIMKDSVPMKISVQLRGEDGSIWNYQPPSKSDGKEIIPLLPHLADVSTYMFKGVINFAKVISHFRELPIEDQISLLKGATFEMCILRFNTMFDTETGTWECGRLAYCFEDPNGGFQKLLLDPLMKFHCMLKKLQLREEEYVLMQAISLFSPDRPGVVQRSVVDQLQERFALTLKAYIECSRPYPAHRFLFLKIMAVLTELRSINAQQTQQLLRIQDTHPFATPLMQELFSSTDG

For `N[C@@H](Cc1ccc(Oc2cc(I)c(O)c(I)c2)c(I)c1)C(=O)O`, the Potency result in assay [1], in [2], in [3], in [4], in assay [5] and in [6] was “inactive” each time. Further, the Potency entry in assay [7], in [8], in [9], in assay [10], in [11] and in assay [13] was “inactive” each time. In addition, the figures for the activity, negative = cell killing in [12] (setting [17]), in assay [12] (setting [18]) and in assay [12] (setting [19]) were -6.2%, -17.5% and -27.6%, respectively.

Take `CC1OC(C)OC(C)O1` (stereo not drawn): the Potency entry in assay [1], in assay [2], in [3], in assay [4], in assay [5] and in assay [6] was “inactive” in each case. The Potency entry in assay [7], in assay [8], in assay [9], in assay [10], in assay [11] and in assay [13] was “inactive” throughout. The activity, negative = cell killing was 0.183% and 0.957% in [12] (setting [17]); -11.1% and -5.15% in [12] (setting [18]); -20.8% and 1.27% in assay [12] (setting [19]).

As to `CCOP(=S)(OCC)Oc1cc(C)nc(C(C)C)n1`, the Potency result in [1], in assay [2], in assay [3], in [4], in assay [5] and in assay [6] was “inactive” in each case. The Potency entry in assay [7], in assay [8], in [9], in [10], in assay [11] and in assay [13] was “inactive” throughout. For the same molecule, the activity, negative = cell killing in assay [12] (setting [17]) is -12.9%; in [12] (setting [18]), 4.41%; in [12] (setting [19]), -24.4%. Moreover, the max response in [14] was 3.69% and 1.39%.

Consider `C[C@@H]1O[C@@H](O[C@H]2C[C@@H](O)[C@]3(CO)[C@H]4[C@H](O)C[C@]5(C)[C@@H](C6=CC(=O)OC6)CC[C@]5(O)[C@@H]4CC[C@]3(O)C2)[C@H](O)[C@H](O)[C@H]1O`, for which the Potency in assay [1] is 251 nM (active) and 199 nM (active); in assay [2], 562 nM (active) and 794 nM (active); in assay [3], 316 nM (active) and 141 nM (active); in assay [4], 224 nM (active) and 158 nM (active); in assay [5], 282 nM (active) and 178 nM (active); in assay [6] it was 355 nM (active). The Potency was 447 nM (active) and 794 nM (active) in assay [7]; 316 nM (active) and 141 nM (active) in [8]; 251 nM (active) and 158 nM (active) in assay [9]; 251 nM (active) and 141 nM (active) in assay [10]; 89.1 nM (active) and 100 nM (active) in assay [11]; 158 nM (active) in assay [12] (tumour line A). In addition, the Potency was 112 nM (active) in assay [12] (tumour line B); 398 nM (active) in [12] (tumour line D); 316 nM (active) and 89.1 nM (active) in assay [13]; 70.1 nM (active) and 55.7 nM (active) in assay [15]. In addition, the max response in assay [14] is 0.133%. In addition, the call in [16] was inactive.

For the molecule `C=C1CC[C@@]2(O)[C@H]3Cc4ccc(O)c5c4[C@@]2(CCN3CC2CC2)[C@H]1O5`, the Potency entry in assay [1], in [2], in [3], in [4], in assay [5] and in assay [6] was “inactive” each time. The Potency entry in assay [7], in assay [8], in assay [9], in [10], in [11] and in assay [13] was “inactive” each time. For the same molecule, the activity, negative = cell killing was -11% in assay [12] (setting [17]) and 5.06% in [12] (setting [18]).

Regarding `Cc1ccc(-c2nc3ccc(C)cn3c2CC(=O)N(C)C)cc1`, the Potency result in assay [1], in assay [2], in [3], in [4], in assay [5] and in assay [6] was “inactive” throughout. For the same molecule, the Potency entry in [7], in assay [8], in assay [9], in assay [10], in assay [11] and in assay [13] was “inactive” in each case. Further, the activity, negative = cell killing in assay [12] (setting [17]) was -10.9%; in assay [12] (setting [18]) it was 2.33%; in assay [12] (setting [19]), -24.8%.

Turning to `CCN(CC)CCOC(=O)C(O)(c1ccccc1)c1ccccc1`, the Potency entry in assay [1], in assay [2], in assay [3], in assay [4], in assay [5] and in assay [6] was “inactive” in each case. The Potency entry in assay [7], in [8], in [9], in [10], in [11] and in assay [13] was “inactive” in each case. Moreover, the activity, negative = cell killing is -7.05% in [12] (setting [17]), -0.674% in assay [12] (setting [18]) and -16.9% in [12] (setting [19]).
